# Test results from PubChem BioAssay (NCATS).
# Several values for one entry are separate records, joined by “and”; a condition that tells them apart may be missing. Equal entries are not always repeated. Results filed as inconclusive are left out. Where a call stands in place of a potency, no number is given. Activity calls are given as the source filed them. Unless noted, calls follow the shape of the dose curve; as a rule, active = well fitted curve in the direction sought with a large enough effect; inconclusive = small, poorly fitted or top-dose-only effect, or another doubt; inactive = no such curve, though single readings can be large; an effect the other way counts as inactive or inconclusive.
# Tests used:
# [1] = molecular target: Calcium and integrin-binding protein 1 (Homo sapiens) (UniProt Q99828); experiment: Validation qHTS for Identification of Calcium Integrin Binding protein 1 (CIB1) Competitor (AID 1508618)
# In short: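 In this qHTS validation, the LOPAC set (up to 114 uM) was tested for blocking CIB1 binding to a fluorescein-tagged alphaIIb peptide, with FP detection at 480/540 nm.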
# [2] = molecular target: Calcium and integrin-binding protein 1 (Homo sapiens) (UniProt Q99828); experiment: Primary qHTS for Identification of Calcium Integrin Binding Protein 1 (CIB1) Competitor (AID 1508620);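 also: GST tagged CIB1 binding a fluorescein labelled alphaIIb integrin peptide tracer; top concentration of the series differs between compounds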
# In short: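 Fluorescence polarization competition: CIB1-GST (1 uM final) preincubated with compound 15 min at room temperature, then FITC-labeled alphaIIb peptide (100 nM final) added for another 15 min. Polarization read at Ex 480/Em 540.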
# [3] = Primary qHTS for small molecule stabilizers of the endoplasmic reticulum resident proteome: Secreted ER Calcium Modulated Protein (SERCaMP) assay (AID 1508630)
# In short: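 The SH-SY5Y reporter protocol was run at 3 concentrations up to 38.3 uM (primary) or 11 concentrations (follow-up): 16 h compound, 100 nM thapsigargin for 4 h, then extracellular luciferase luminescence.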
# [4] = A High-Content qHTS Against Drug Library for the Identification of Small Molecules that Inhibit DYT1 Early Onset Primary Dystonia-Associated Cell Pathology (AID 1645839; calls by dose curve; also: series mostly up to about 46 µM)
# In short: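 Induced EGFP-delE TorsinA cells are imaged after 48 h of compound treatment. Punctate fusion-protein distribution gives the %pathology value, while nuclei counts flag toxicity. Wild-type EGFP-hTOR1A cells define the normal pattern.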
# [5] = molecular target: Cytochrome P450 2D6 (Homo sapiens) (UniProt P10635); experiment: Cytochrome P450 family 2 subfamily D member 6 (CYP2D6) small molecule antagonists: luciferase biochemical (cell-free) qHTS assay (AID 1645840; active = well fitted curve in the direction sought with a large enough effect in the repeat runs; an effect the other way counts as inactive or inconclusive; also: nearly all actives have a fitted effect of over 55% in size; also: potency is read from the fitted curve at half-maximal effect; as to activity change, negative = inhibition: series mostly up to about 57 µM)
# In short: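 P450-Glo CYP2D6 system: proluciferin substrate converted by enzyme to luciferin, read by luminescence proportional to activity. Enzyme-substrate mix with compound 10 min at room temperature, then NADPH regeneration 1 h before detection reagent.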
# [6] = molecular target: Papain (Carica papaya) (UniProt P00784); experiment: Primary qHTS assay for inhibitors of the protease papain (AID 1645873);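 also: papain turnover of Z-FR-AMC read as the AMC fluorescence gain over 10 min; series mostly up to about 50 µM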
# [7] = Primary qHTS for inhibitors of nuclear receptor binding SET domain protein 2 (NSD2) in an isogenic RCH-ACV NSD2 p.E1099K mutant (9B) (AID 1645876); also: nearly all actives have a fitted effect of over 70% in size
# [8] = Primary qHTS for inhibitors of nuclear receptor binding SET domain protein 2 (NSD2) in an RCH-ACV wild type WT cells (2C) (AID 1645877); also: nearly all actives have a fitted effect of over 70% in size
# [9] = molecular target: Cytochrome P450 2C9 (Homo sapiens) (UniProt P11712); experiment: Cytochrome P450 family 2 subfamily C member 9 (CYP2C9) small molecule antagonists: luciferase biochemical (cell-free) qHTS assay (AID 1645842; active = well fitted curve in the direction sought with a large enough effect in the repeat runs; an effect the other way counts as inactive or inconclusive; also: nearly all actives have a fitted effect of over 55% in size; also: potency is read from the fitted curve at half-maximal effect; as to activity change, negative = inhibition: series mostly up to about 57 µM)
# In short: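 P450-Glo CYP2C9 system: proluciferin substrate with enzyme in mix containing 0.4% BSA, 10 min at room temperature, then NADPH regeneration solution added and incubated 1 h at 37C. Detection reagent stopped reaction; luminescence read after 20 min as RLU.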
# [10] = molecular target: Rap guanine nucleotide exchange factor 3 (Homo sapiens) (UniProt O95398); experiment: Confirmatory qHTS for antagonist of cAMP-regulated guanine nucleotide exchange factor 3 (EPAC1) (AID 1645880); also: nearly all actives have a fitted effect of over 55% in size
# In short: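 Released BODIPY-GDP fluoresces less than Rap1-bound BODIPY-GDP; the signal is followed at 480/540 nm at 5-min intervals over 30 min, after 5 min at room temperature. Reactions contain 100 nM EPAC1, 250 nM RAP1B-BODIPY-GDP and 50 uM GDP; results are normalized to ATA and DMSO.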
# [11] = molecular target: Rap guanine nucleotide exchange factor 3 (Homo sapiens) (UniProt O95398); experiment: Confirmatory qHTS for agonist of cAMP-regulated guanine nucleotide exchange factor 3 (EPAC1) (AID 1645881);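 also: EPAC1 catalysed release of BODIPY-GDP from Rap1B seen as fluorescence loss; nearly all actives have a fitted effect of over 75% in size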
# [12] = molecular target: Rap guanine nucleotide exchange factor 4 (Homo sapiens) (UniProt Q8WZA2); experiment: Confirmatory qHTS for agonist of cAMP-regulated guanine nucleotide exchange factor 4 (EPAC2) (AID 1645884);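 also: nucleotide exchange releases bodipy-GDP from Rap1 and this lowers its fluorescence; nearly all actives have a fitted effect of over 65% in size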
# [13] = molecular target: Rap guanine nucleotide exchange factor 4 (Homo sapiens) (UniProt Q8WZA2); experiment: Confirmatory qHTS for antagonist of cAMP-regulated guanine nucleotide exchange factor 4 (EPAC2) (AID 1645885); also: nearly all actives have a fitted effect of over 25% in size; also: potency is read from the fitted curve at half-maximal effect
# [14] = molecular target: Catechol O-methyltransferase (Homo sapiens) (UniProt P21964); experiment: Confirmatory Screen for Target Class Profiling of Small Molecule Inhibitors of Methyltransferases (AID 1745852); details: MTase-Glo luminescence, SAH detection, recombinant enzyme; measured here: COMT max response; stronger effect = lower value
# Sequence of Catechol O-methyltransferase (Homo sapiens) (P21964 whole entry, looked up): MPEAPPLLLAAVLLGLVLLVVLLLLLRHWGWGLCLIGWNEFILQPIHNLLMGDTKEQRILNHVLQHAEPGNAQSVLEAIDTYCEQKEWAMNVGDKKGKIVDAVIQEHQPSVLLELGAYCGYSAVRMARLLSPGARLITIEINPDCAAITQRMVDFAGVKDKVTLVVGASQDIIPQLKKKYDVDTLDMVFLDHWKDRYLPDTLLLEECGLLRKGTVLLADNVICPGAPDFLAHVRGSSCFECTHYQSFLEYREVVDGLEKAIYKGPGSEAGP
# Sequence of Cytochrome P450 2C9 (Homo sapiens) (P11712 whole entry, looked up): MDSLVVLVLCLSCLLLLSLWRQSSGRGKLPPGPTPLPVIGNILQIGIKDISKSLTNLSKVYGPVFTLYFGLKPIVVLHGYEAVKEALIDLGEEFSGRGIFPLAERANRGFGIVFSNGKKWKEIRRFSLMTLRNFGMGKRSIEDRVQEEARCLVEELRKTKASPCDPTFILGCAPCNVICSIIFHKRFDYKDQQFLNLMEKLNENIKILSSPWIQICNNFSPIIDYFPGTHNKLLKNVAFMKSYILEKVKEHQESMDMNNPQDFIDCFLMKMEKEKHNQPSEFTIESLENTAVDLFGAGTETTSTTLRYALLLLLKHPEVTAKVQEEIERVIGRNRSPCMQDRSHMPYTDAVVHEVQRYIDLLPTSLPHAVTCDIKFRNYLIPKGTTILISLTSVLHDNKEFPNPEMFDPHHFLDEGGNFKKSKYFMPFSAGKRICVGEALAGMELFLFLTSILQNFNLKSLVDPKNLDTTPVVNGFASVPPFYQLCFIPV
# Sequence of Cytochrome P450 2D6 (Homo sapiens) (P10635 whole entry, looked up): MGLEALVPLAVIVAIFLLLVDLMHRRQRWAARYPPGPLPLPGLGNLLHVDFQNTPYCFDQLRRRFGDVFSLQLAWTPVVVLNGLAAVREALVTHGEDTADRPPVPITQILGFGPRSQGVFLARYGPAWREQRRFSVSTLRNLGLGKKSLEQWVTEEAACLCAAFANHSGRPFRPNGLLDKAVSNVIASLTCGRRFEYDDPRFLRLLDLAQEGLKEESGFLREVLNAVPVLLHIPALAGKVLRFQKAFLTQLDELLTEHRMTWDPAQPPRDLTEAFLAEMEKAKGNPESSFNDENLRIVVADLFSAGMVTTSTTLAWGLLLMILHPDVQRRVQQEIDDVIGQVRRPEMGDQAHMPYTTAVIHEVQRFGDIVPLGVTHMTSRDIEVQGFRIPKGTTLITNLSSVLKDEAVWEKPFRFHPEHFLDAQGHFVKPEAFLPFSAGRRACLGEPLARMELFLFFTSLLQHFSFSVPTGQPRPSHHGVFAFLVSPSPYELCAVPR
# Sequence of Rap guanine nucleotide exchange factor 3 (Homo sapiens) (O95398 whole entry, looked up): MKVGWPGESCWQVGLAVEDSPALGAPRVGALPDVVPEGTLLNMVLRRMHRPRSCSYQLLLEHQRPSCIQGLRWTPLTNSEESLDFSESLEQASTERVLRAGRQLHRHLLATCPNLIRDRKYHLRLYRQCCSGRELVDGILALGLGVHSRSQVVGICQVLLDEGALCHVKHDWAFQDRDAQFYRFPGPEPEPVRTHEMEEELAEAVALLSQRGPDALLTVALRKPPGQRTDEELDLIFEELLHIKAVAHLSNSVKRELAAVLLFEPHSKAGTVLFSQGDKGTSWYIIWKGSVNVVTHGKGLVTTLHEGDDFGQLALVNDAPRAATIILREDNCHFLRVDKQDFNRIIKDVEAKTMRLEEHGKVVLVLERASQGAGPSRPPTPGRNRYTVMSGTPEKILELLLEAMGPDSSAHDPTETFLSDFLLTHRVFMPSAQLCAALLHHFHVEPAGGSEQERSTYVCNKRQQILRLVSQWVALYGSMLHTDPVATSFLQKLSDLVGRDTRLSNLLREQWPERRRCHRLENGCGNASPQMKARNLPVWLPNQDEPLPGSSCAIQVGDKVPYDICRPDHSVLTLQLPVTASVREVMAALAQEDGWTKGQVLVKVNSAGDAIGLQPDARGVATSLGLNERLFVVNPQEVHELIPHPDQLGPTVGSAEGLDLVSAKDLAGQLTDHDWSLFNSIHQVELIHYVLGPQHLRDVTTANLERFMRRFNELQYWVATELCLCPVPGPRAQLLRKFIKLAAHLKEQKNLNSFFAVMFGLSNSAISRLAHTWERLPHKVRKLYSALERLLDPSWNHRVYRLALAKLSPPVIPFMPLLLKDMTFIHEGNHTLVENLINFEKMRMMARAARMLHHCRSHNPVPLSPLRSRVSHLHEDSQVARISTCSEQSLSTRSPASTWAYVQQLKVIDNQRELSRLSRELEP
# Sequence of Rap guanine nucleotide exchange factor 4 (Homo sapiens) (Q8WZA2 whole entry, looked up): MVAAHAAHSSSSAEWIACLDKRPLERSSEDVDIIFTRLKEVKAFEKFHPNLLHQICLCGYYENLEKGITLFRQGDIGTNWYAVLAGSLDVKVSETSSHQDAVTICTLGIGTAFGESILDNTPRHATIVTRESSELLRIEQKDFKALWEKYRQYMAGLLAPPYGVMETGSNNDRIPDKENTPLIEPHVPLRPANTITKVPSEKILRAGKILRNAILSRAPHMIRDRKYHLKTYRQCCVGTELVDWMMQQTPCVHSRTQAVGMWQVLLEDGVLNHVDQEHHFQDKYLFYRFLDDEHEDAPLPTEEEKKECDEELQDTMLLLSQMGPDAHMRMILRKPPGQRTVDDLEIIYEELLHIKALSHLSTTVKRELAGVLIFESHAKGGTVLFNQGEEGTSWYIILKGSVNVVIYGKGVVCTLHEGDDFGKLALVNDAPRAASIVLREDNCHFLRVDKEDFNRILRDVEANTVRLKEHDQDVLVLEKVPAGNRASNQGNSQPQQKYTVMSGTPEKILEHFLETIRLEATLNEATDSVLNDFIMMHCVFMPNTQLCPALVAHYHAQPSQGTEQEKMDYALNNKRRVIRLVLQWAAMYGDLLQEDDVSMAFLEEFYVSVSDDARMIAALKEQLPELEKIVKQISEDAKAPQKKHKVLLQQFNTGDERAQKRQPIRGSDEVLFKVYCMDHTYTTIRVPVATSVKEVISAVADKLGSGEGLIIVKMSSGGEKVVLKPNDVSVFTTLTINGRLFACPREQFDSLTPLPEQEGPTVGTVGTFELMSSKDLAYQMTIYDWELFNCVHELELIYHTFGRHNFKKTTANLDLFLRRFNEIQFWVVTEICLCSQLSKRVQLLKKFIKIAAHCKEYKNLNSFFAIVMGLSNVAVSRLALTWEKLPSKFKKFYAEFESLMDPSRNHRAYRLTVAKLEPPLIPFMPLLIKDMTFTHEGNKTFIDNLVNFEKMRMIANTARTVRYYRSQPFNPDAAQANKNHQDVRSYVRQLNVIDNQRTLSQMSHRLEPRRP
# Sequence of Papain (Carica papaya) (P00784 whole entry, looked up, the tested form may be a part): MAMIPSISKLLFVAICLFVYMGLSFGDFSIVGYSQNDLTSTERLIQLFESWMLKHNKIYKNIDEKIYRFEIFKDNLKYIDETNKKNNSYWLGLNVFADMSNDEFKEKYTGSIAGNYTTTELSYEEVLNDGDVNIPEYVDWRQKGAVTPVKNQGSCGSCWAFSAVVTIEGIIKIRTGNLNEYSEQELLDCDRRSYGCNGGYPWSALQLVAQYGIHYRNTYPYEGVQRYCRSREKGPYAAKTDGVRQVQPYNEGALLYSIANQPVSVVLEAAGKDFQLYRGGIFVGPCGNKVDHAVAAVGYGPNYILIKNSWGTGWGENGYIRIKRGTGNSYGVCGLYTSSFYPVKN
# Sequence of Calcium and integrin-binding protein 1 (Homo sapiens) (Q99828 whole entry, looked up): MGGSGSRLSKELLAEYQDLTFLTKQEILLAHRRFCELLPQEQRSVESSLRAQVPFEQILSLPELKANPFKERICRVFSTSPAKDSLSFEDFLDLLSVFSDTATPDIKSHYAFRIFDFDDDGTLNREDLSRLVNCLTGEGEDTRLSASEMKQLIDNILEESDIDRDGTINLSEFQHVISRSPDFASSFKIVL
compound,measurement,setting,value
CCCCNC(=O)NS(=O)(=O)c1ccc(C)cc1,outcome,[1],inactive
same,Potency,[2],inactive
same,Potency,[3],inactive
same,Potency,[4],inactive
same,Potency,[5],inactive
same,Potency,[6],inactive
same,Potency,[7],inactive
same,Potency,[8],inactive
COc1ccc(CN(CCN(C)C)c2ccccn2)cc1,outcome,[1],inactive
same,Potency,[2],inactive
same,Potency,[3],inactive
same,Potency,[4],inactive
same,Potency,[5],195 nM (active) and 213 nM (active)
same,Potency,[9],inactive
same,Potency,[6],inactive
same,Potency,[7],inactive
same,Potency,[8],inactive
CCn1ccnc1CC1COc2ccccc2O1 (configuration not stated),outcome,[1],inactive
same,Potency,[2],inactive
same,Potency,[3],inactive
same,Potency,[4],inactive
same,Potency,[5],1.74 µM (active)
same,Potency,[9],inactive
same,Potency,[6],inactive
same,Potency,[7],inactive
same,Potency,[8],inactive
same,outcome,[10],inactive
same,Potency,[11],inactive
same,Potency,[12],inactive
same,Potency,[13],11.1 µM (active)
CCCN(CCC)C(=O)C(CCC(=O)O)NC(=O)c1ccccc1 (configuration not stated),outcome,[1],inactive
same,Potency,[2],inactive
same,Potency,[3],inactive
same,Potency,[4],inactive
same,Potency,[5],inactive
same,Potency,[9],inactive
same,Potency,[6],inactive
same,Potency,[7],inactive
same,Potency,[8],inactive
CCn1cc(C(=O)O)c(=O)c2cc3c(cc21)OCO3,outcome,[1],inactive
same,Potency,[2],inactive
same,Potency,[3],inactive
same,Potency,[4],inactive
same,Potency,[5],inactive
same,Potency,[9],inactive
same,Potency,[7],inactive
same,Potency,[8],inactive
COc1ccc2c(c1OC)C(=O)O[C@@H]2[C@H]1c2c(cc3c(c2OC)OCO3)CCN1C,outcome,[1],inactive
same,Potency,[2],inactive
same,Potency,[3],inactive
same,Potency,[4],inactive
same,Potency,[5],4.9 µM (active)
same,Potency,[6],inactive
Cc1cccc(C)c1NC(=O)C(C)N (configuration not stated),outcome,[1],inactive
same,Potency,[2],inactive
same,Potency,[3],inactive
same,Potency,[4],inactive
same,Potency,[5],inactive
same,Potency,[6],inactive
same,outcome,[10],inactive
same,Potency,[11],inactive
same,Potency,[12],inactive
same,Potency,[13],inactive
CC(C)(Oc1ccc(CCNC(=O)c2ccc(Cl)cc2)cc1)C(=O)O,outcome,[1],inactive
same,Potency,[2],inactive
same,Potency,[3],inactive
same,Potency,[4],inactive
same,Potency,[5],inactive
same,Potency,[6],inactive
same,Potency,[7],inactive
same,Potency,[8],inactive
Cc1ccc(=O)n(-c2ccccc2)c1,outcome,[1],inactive
same,Potency,[2],inactive
same,Potency,[3],inactive
same,Potency,[4],inactive
same,Potency,[5],inactive
same,Potency,[9],inactive
same,Potency,[6],inactive
same,Potency,[7],inactive
same,Potency,[8],inactive
Brc1c(NC2=NCCN2)ccc2nccnc12,outcome,[1],inactive
same,Potency,[2],inactive
same,Potency,[3],inactive
same,Potency,[4],inactive
same,Potency,[5],21.9 µM (active)
same,Potency,[6],inactive
same,Potency,[7],inactive
same,Potency,[8],inactive
NC(=O)N1c2ccccc2C=Cc2ccccc21,outcome,[1],inactive
same,Potency,[2],inactive
same,Potency,[3],inactive
same,Potency,[4],inactive
same,Potency,[5],inactive
same,Potency,[9],inactive
same,Potency,[6],inactive
same,Potency,[7],inactive
same,Potency,[8],inactive
C[C@]12CCC(=O)C=C1CC[C@@H]1[C@@H]2C(=O)C[C@@]2(C)[C@H]1CC[C@]2(O)C(=O)CO,outcome,[1],inactive
same,Potency,[2],inactive
same,Potency,[3],inactive
same,Potency,[4],inactive
same,Potency,[5],inactive
same,Potency,[9],inactive
same,Potency,[7],inactive
same,Potency,[8],inactive
CCO/C([O-])=N/c1c[n+](N2CCOCC2)no1,outcome,[1],inactive
same,Potency,[2],inactive
same,Potency,[3],inactive
same,Potency,[4],inactive
same,Potency,[5],inactive
same,Potency,[9],inactive
same,Potency,[6],inactive
same,Potency,[7],inactive
same,Potency,[8],inactive
NC(Cc1ccc(Cl)cc1)C(=O)O (configuration not stated),outcome,[1],inactive
same,"activity change, negative = inhibition",[2],-1.79% [at 1.07 µM] (inactive)
same,Potency,[3],inactive
same,"% pathology change, negative = correction",[4],-28% [at 0.369 µM] (inactive)
same,"activity change, negative = inhibition",[5],5.71% [at 0.91 µM] (inactive)
same,"activity change, negative = inhibition",[9],10.6% [at 0.91 µM] (inactive)
same,Potency,[6],inactive
same,outcome,[7],inactive [at 0.588 µM]
same,"activity change, negative = cell killing",[8],2.13% [at 0.588 µM] (inactive)
C[C@@H](O)[C@H]1C(=O)N2C(C(=O)O)=C(SCCN=CN)C[C@H]12,outcome,[1],inactive
same,Potency,[2],inactive
same,Potency,[3],inactive
same,Potency,[4],inactive
same,Potency,[5],inactive
same,Potency,[6],inactive
same,Potency,[7],inactive
same,Potency,[8],inactive
O=C(O)CCCCCCCC(=O)O,outcome,[1],inactive
same,Potency,[2],inactive
same,Potency,[3],inactive
same,Potency,[4],inactive
same,Potency,[5],inactive
same,Potency,[9],inactive
same,Potency,[6],inactive
same,Potency,[7],inactive
same,Potency,[8],inactive
CCCN(CCC)CCc1cccc2c1CC(=O)N2,outcome,[1],inactive
same,Potency,[2],inactive
same,Potency,[3],inactive
same,Potency,[4],inactive
same,Potency,[5],2.75 µM (active)
same,Potency,[9],inactive
same,Potency,[6],inactive
same,Potency,[7],inactive
same,Potency,[8],inactive
same,activity,[14],9.88%
C=CCc1ccccc1OCC(O)CNC(C)C (configuration not stated),outcome,[1],inactive
same,Potency,[2],inactive
same,Potency,[3],inactive
same,Potency,[4],inactive
same,Potency,[5],6.92 µM (active) and 8.49 µM (active)
same,Potency,[6],inactive
same,Potency,[7],inactive
same,Potency,[8],inactive
CN(C(=O)CCCOc1ccc2[nH]c(=O)ccc2c1)C1CCCCC1,outcome,[1],inactive
same,Potency,[2],inactive
same,Potency,[3],inactive
same,Potency,[4],inactive
same,Potency,[5],inactive
same,Potency,[9],13.8 µM (active)
same,Potency,[6],inactive
same,Potency,[8],inactive
CC[N+](C)(C)c1cccc(O)c1,outcome,[1],inactive
same,Potency,[2],inactive
same,Potency,[3],inactive
same,Potency,[4],inactive
same,Potency,[5],inactive
same,Potency,[9],inactive
same,Potency,[6],inactive
same,Potency,[7],inactive
same,Potency,[8],inactive
C[N+](C)(C)CCCCCCCCCC[N+](C)(C)C,outcome,[1],inactive
same,Potency,[2],inactive
same,Potency,[3],inactive
same,Potency,[4],inactive
same,Potency,[5],inactive
same,Potency,[9],inactive
same,Potency,[6],inactive
same,Potency,[7],inactive
same,Potency,[8],inactive
Nc1c2c(nc3ccccc13)CCCC2O (configuration not stated),outcome,[1],inactive
same,Potency,[2],inactive
same,Potency,[3],inactive
same,Potency,[4],inactive
same,Potency,[5],15.5 µM (active)
same,Potency,[6],inactive
same,Potency,[7],inactive
same,Potency,[8],inactive
